# BLM helicase inh: Bloom syndrome helicase (human) inhibition; recombinant BLM DNA unwinding, fluorescence dequenching; Potency, µM (doses to about 56.1 µM), for inactives: at the top dose activity change, negative = inhibition, hits mostly inhibitors; 0.2% of 350,000 active; AID 2528;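 note: plate controls were vehicle for no effect and no enzyme for full effect; nearly all actives have a fitted effect of over 35% in size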
# TRb-SRC2 inh: TRbeta-SRC2 interaction inhibition | P10828 | TRbeta-SRC2 peptide binding, fluorescence polarization; receptor liganded with 1 µM T3 | Potency, µM (series often up to 106 µM), inactives show at the highest dose activity change, negative = inhibition, most hits filed as inhibitors | 0.065% of 280,000 active | AID 1469;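 note: plate controls were bound peptide for no effect and peptide without receptor for full effect; nearly all actives have a fitted effect of over 50% in size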
#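 Polarization signal, normalized between peptide-alone and full complex controls, measured compound effects on T3-liganded human TRb LBD (0.6 uM) binding 20 nM Texas Red SRC2 peptide after 5 hr.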
# GoLoco inh red: blocks human Gai1 binding to RGS12 GoLoco peptide, red readout. Gai1:RGS12 GoLoco peptide FP, rhodamine, 10 min. Potency, µM (doses to about 61.6 µM), for inactives: at the highest dose activity, negative = inhibition, actives largely listed as inhibitors. 0.44% of 230,000 active. AID 880; active = well fitted inhibition curve with a large enough effect, not every such curve was filed as active; inactive = no such curve, though single readings can be large or run the other way; note: % is set by controls: 0 for no effect and ±100 for the full control effect; nearly all actives have a fitted effect of over 30% in size
# TexasRed fluor: alters Texas Red total fluorescence, flagging assay interference | Potency, µM (series often up to 106 µM), without a hit: at the highest dose fluorescence change, negative = quenching | TRb/SRC2 Texas Red total fluorescence interference | AID 1479 | 0.29% of 280,000 active; active = well fitted curve in either direction with a large enough effect; inconclusive = small, poorly fitted or top-dose-only effect; note: % is set by controls: 0 for no effect and ±100 for the full control effect
#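 Human TRb ligand-binding domain at 0.6 uM with 20 nM Texas Red SRC2 peptide in Tris buffer containing 1 uM T3 and 5% DMSO, incubated with compound 5 h at ambient temperature. Total fluorescence (555/632 nm) calculated as parallel + 2 × perpendicular.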
# RECQ1 inh: RECQ1 (human) helicase inhibition; P46063; RECQ1 DNA unwinding, red fluorescence kinetic read; Potency, µM (top dose mostly 57.3 µM), for inactives: top-dose activity, negative = inhibition, most hits filed as inhibitors; 0.54% of 240,000 active; AID 2549;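 note: plate controls were vehicle for no effect and no enzyme for full effect; nearly all actives have a fitted effect of over 30% in size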
# Target sequence (P46063 whole entry, looked up): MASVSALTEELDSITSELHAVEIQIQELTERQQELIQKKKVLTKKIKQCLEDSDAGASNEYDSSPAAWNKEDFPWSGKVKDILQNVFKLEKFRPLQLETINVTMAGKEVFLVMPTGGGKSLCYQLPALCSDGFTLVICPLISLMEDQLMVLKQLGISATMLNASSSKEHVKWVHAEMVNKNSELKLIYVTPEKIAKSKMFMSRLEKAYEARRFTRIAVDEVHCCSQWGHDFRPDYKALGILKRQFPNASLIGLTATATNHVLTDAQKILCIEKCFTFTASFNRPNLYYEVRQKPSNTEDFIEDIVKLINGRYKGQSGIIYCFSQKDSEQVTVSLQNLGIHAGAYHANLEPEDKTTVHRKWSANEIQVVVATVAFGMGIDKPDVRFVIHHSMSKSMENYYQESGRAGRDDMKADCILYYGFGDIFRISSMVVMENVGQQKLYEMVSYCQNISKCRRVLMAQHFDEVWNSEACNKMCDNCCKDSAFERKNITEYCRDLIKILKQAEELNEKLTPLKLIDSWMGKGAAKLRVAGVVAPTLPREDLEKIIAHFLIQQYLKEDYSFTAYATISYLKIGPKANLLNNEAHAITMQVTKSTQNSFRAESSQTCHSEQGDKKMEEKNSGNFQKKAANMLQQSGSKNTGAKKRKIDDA
#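 50 nM RECQ1T1 preincubated 15 min with compound in Tris pH 8.0 buffer with MgCl2, DTT, Tween-20 and 2.5 ug/ml poly(dI-dC); started with 200 nM TAMRA/BHQ-2 forked duplex and 2 mM ATP. Unwinding read as fluorescence (525/598 nm), two reads 2 h apart.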
# ERG-DNA inh: inhibitors of human ERG Ets domain-DNA interaction; Potency, µM (titrated, usually from 76.9 µM), without a hit: at the highest dose FP activity, negative = inhibition, actives largely listed as inhibitors; AID 624246; fluorescence polarization, His-ERG Ets domain / labelled DNA; P11308; 0.028% of 370,000 active; active = well fitted inhibition curve with a large enough effect in the polarisation, with a control signal flat; inconclusive = small, poorly fitted or top-dose-only effect, or effect the other way, or a change in a side signal; inactive = no such curve, though single readings can be large or run the other way; the % refers to the polarisation;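 note: polarization taken with two DNA probes labelled with fluorescein and Texas red; % of control where 0% means no effect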
#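 His-tagged ERG Ets domain (1 uM in the protein solution; 300mM KCl, 50mM Tris-HCl, 1mM EDTA, 1mM DTT, pH 7.5) received compound, then a probe mix of 5 nM fluorescein-DNA and 100nM Texas-615-DNA. Fluorescence polarization was read for both dyes.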
# Starred values were filed as active, the others as inactive; i = inactive; ? = inconclusive; nt = not tested or not shown; [ ] = another dose, or the depositor's remark. Shown are actives, neighbours in structure and some others; about 0.71% of the full set was active somewhere. Unless noted, calls come from the whole dose curve; as a rule, active = well fitted curve in the direction sought with a large enough effect; inconclusive = small, poorly fitted or top-dose-only effect, or another doubt; inactive = no such curve, though single readings can be large; an effect the other way counts as inactive or inconclusive. Potency is the fitted concentration of half-maximal effect.
SMILES,BLM helicase inh,TRb-SRC2 inh,GoLoco inh red,TexasRed fluor,RECQ1 inh,ERG-DNA inh
CCOc1ccc(C2OC34CCCCC3C(C#N)(C#N)C2(C#N)C(=N)O4)cc1OC (configuration not stated),-3.7%,-9.4%,1.41µM*,0.7%,-10.5%,?
Cc1ccc(-c2nn(CC(=O)Nc3cccc(C(F)(F)F)c3)c(=O)c3ccccc23)cc1,-7.6%,9.0%,nt,-1.0%,nt,0.0%
Cc1cnc(NC(=O)c2ccc3c(c2)OCCO3)s1,nt,nt,nt,nt,nt,-4.1%
COc1ccc(-n2c(=O)cnc3cnc(N(C)C)nc32)cc1,3.2%,nt,6.7%,nt,i,nt
CCc1nnc(NC(=O)CSc2sc3c(O)cc(=O)[nH]c3c2C#N)s1,17.8µM*,nt,nt,nt,nt,19.7%
COC(=O)[C@H]1C[C@@H]1[C@H](NC(C)=O)c1ccccc1,-0.8%,-8.4%,1.26µM*,-22.4%,-10.0%,nt
Cc1cc2n(n1)CCC(=O)N2Cc1ccc(C(=O)Nc2cc(Cl)ccc2C)cc1,-3.2%,2.2%,nt,-1.3%,nt,0.2%
COc1ccc(NC(=O)CN(Cc2ccccc2)S(=O)(=O)c2ccc(C)cc2)cc1Cl,-14.1%,-10.7%,nt,6.31µM*[quencher],nt,4.9%
CC(S)C(=O)NCC(=O)O (configuration not stated),-6.0%,1.2%,10µM*,-0.1%,0.0%,nt
CC(=O)c1ccsc1-c1c(C)cc2oc(=O)cc(-c3ccccc3)c2c1C,-8.8%[75.6 µM],-3.0%,50.1%[88.7 µM],-32.9%,22.4µM*,-2.6%
COC(=O)[C@@H]1C[C@H]1[C@@H](NC(=O)c1ccccc1)c1ccccc1,5.9%,14.9%,-1.1%,-2.8%,-7.8%,-2.1%
Cc1cc(NC(=O)CSc2cc(Cl)ccc2Cl)n(-c2ccccc2)n1,-0.2%,-23.5%[53 µM],-24.1%,31.6µM*[quencher],-9.3%,-0.8%
Cc1ccc(C)c(Nc2nc3c(S(=O)(=O)c4ccc(Br)cc4)nnn3c3ccsc23)c1,?,-3.6%,nt,-0.5%,nt,8.3%
COc1ccc(CCNC(=O)c2csc3c2CCCCC3)c(OC)c1,-1.9%,-7.2%,nt,20µM*[quencher],nt,-3.3%
CCCCCCn1c(=O)[nH]c2nc3cc(N)c(C)cc3nc2c1=O,-8.4%,5.7%,-28.4%,-2.8%,3.9%,-7.1%
CC(C)CCn1c(=O)c2sccc2n2c(CCCC(=O)Nc3ccc(C(C)C)cc3)nnc12,-5.4%,5.3%,nt,-2.8%,nt,3.1%
O=c1c2ccccc2c(C=Nc2ccc(S(=O)(=O)N3CCCCC3)cc2)c(O)n1-c1ccc(Cl)cn1,-7.7%,-11.6%[53 µM],-10.8%,35.5µM*[quencher],-7.3%,nt
O=C(N/N=C/c1ccc(O)c(O)c1)N/N=C/c1ccc(O)c(O)c1,7.94µM*,nt,nt,nt,nt,-8.6%
CCc1ccc(NC(=O)CSc2nc3n[nH]c(C)c3c(=N)n2-c2ccc(C)cc2)cc1,-2.0%,-6.5%,nt,1.3%,nt,1.7%
COC/C=C/C1=CC2=CC(=O)C(C)(OC(=O)c3cnc4ccccc4n3)C(=O)C2=CN1Cc1ccc2c(c1)OCO2 (configuration not stated),-20.3%[12.4 µM],-2.5%[11.2 µM],4.6%[14.2 µM],-3.6%[11.2 µM],-9.3%[11.5 µM],nt
CN(Cc1cccc2ccccc12)Cc1cccc2ccccc12,nt,nt,2.7%[14.2 µM],nt,nt,nt
